This is a sample that favours compounds with a hit; in the whole collection about 2.7% have one here.
MsrA inhibitor = inhibitors of bovine MsrA; purified bovine MsrA, absorbance read-out; inhibition, % at 15.5 µM; 360,000 compounds, 0.75% hits; AID 651718; in the data active = inhibition above about 4.5%;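 also: 0% = vehicle wells with enzyme and 100% = reference inhibitor wells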
rCAG RNA binder = binds r(CAG) RNA repeats. 370,000 compounds, 1.3% hits. r(CAG) RNA repeat, TO-PRO-1 dye displacement fluorescence. inhibition, % at 3 µM;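 active = inhibition above the plate cutoff, the mean of all test compounds on that plate plus 3 SD, cut at about 35% in these data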;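 also: 0% = DMSO alone and 100% = 100 µM mitoxantrone as full dye displacement; higher means more dye released from RNA so lower well fluorescence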
NadD block = blocks S. aureus nicotinate mononucleotide adenylyltransferase; 360,000 compounds, 0.78% hits; purified NadD enzyme, colorimetric absorbance read-out; inhibition, % at 20 µM; in the data active = inhibition above about 26%
MsrA act = activates bovine MsrA enzyme; activation, % at 10.6 µM; 360,000 compounds, 0.3% hits; AID 602163; purified bovine MsrA, absorbance read-out; in the data active = activation above about 7.5%;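 also: 0% = vehicle and 100% = reference activator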
rCAG binder conf = r(CAG) RNA repeat binding, confirmation; shares compounds with rCAG RNA binder; TO-PRO-1 dye displacement fluorescence; inhibition, % at 3 µM; 4,300 compounds, 70% hits;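 active = inhibition above a per-plate cutoff, the mean inhibition of sample wells plus 3 SD, cut at about 35% in these data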;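 also: loss of TO-PRO-1 fluorescence as compound displaces dye from 1x1 AA loop RNA; 0% = DMSO only wells and 100% = 100 µM mitoxantrone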
dCAG dye counter = DNA CAG dye complex inhibition counter-screen | d(CAG) DNA oligo TO-PRO-1 dye displacement, fluorescence | shares compounds with rCAG RNA binder | 4,300 compounds, 94% hits | inhibition, % at 3 µM;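 active = inhibition above its plate's cutoff, the mean test-well inhibition plus 3 SD, cut at about 4.8% in these data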;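 also: 0% = DNA dye mix with DMSO and 100% = 100 µM mitoxantrone; hits displace the dye from DNA and so lower well fluorescence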
Numbers without * were called inactive; x = no result given; ! = not active in a repeat.

SMILES	MsrA inhibitor	rCAG RNA binder	NadD block	MsrA act	rCAG binder conf	dCAG dye counter
O=C(O)c1cc(S(=O)(=O)N2CCN(C(c3ccccc3)c3ccccc3)CC2)ccc1Cl	0	55*	4	-3	49*	17*
Cc1ccc(CSc2nnc(-c3cccc(S(=O)(=O)N4CCOCC4)c3)n2CC(C)C)cc1	-2	49*	1	-6	0	0
O=C(c1ccc(Cl)cc1)N1CCN(c2ccc([N+](=O)[O-])c(NCc3cccnc3)c2)CC1	0	-5	9	-8	x	x
Cc1cc(C)cc(-n2cccc2/C=C2/C(=N)N3C(=NC2=O)SN=C3S(C)(=O)=O)c1	2	89*	21	-1	88*	61*
CCOC(=O)C1=C(C)N(C[C@@H]2CC[C@@H](Cc3ccc(-c4ccccc4)cc3)O2)C(=O)NC1c1ccc(C(F)(F)F)cc1 (stereo partly specified)	1	2	1	-3	x	x
COC(=O)c1sc(N2C(=O)C(O)=C(C(=O)c3ccc(C)o3)C2c2cc(OC)ccc2OC)nc1C (stereo unspecified)	2	44*	13	-2	60*	18*
Cc1ccc(COc2ccsc2-c2n[nH]c(=S)n2C)cc1	-1	4	5	0	x	x
O=C(CSc1nnc(COc2ccccc2)n1-c1ccccc1)Nc1ccc(S(=O)(=O)Nc2nccs2)cc1	x	75*	x	x	65*	28*
CCn1c(/C=C2/C(=O)N(C)c3ccccc32)nc2ccccc2c1=O	1	-2	-3	-4	x	x
Cn1c(=O)n(Cc2ccc(Br)cc2)c2ccccc21	-1	-6	-4	-3	x	x
CCN(CC)c1ccc(C=Nc2cc(C)cc(C)c2)c(O)c1	4	2	-3	-7	x	x
COC(=O)C1=C(C)N(C)C(=O)NC1c1cccc2ccccc12 (stereo unspecified)	-1	-2	7	-3	x	x
O=C(CN1C(=O)S/C(=C\C=C\c2ccccc2)C1=O)Nc1ccccc1C(=O)O	3	77*	4	-9	84*	52*
Cc1ccc(S(=O)(=O)N(C)c2ccc(C(=O)NC3CCCCC3)cc2)cc1	0	1	-4	-4	x	x
COc1ccc(Nc2nc(-c3ccc(OC)cc3)cs2)cc1	-1	3	3	-3	x	x
COc1ccccc1NS(=O)(=O)c1ccc2oc(SC(C)C(=O)N3CCNC3=O)nc2c1 (stereo unspecified)	0	7	-3	-9	x	x
COc1ccc(-c2csc(NS(=O)(=O)c3ccc([N+](=O)[O-])cc3)n2)cc1	1	70*	8	-1	57*	23*
CN(C)NC1=CC(=[N+]2CCCC2)CC(C)(C)C1	1	-3	-2	-5	x	x
Cc1ccc(S(=O)(=O)Nc2ccc3c(c2)C(=O)N([C@@H](C)CO)C[C@@H](C)[C@@H](CN(C)CC2CC2)OCCCC[C@@H](C)O3)cc1	-1	2	-7	-1	x	x
CC(C)CCN(CC(=O)NC(C)(C)C)C(=O)C(=O)Nc1ccc2c(c1)OCCO2	0	-7	-2	-2	x	x
Nc1nc(-c2ccccc2)c(N=Nc2cccc3ccccc23)s1	-1	35*	9	-2	29	18*
COc1cccc(C(=O)Oc2ccc(/C=N/Nc3ccc(C(=O)O)cc3)cc2OC)c1	4.6*	70*	5	-5	67*	25*
Nc1cccc2c1C(=O)N(CCOc1ccccc1F)C2=O	0	-2	-4	-2	x	x
O=c1cc(CSc2nnnn2-c2ccccc2)nc(Nc2ccc(F)cc2)[nH]1	0	43*	18	-6	43*	15*
CCOc1ccc(S(=O)(=O)NCCC(=O)NCC2(N3CCCCC3)CCCCC2)cc1	2	-6	-3	2	x	x
SMILES	MsrA inhibitor	rCAG RNA binder	NadD block	MsrA act	rCAG binder conf	dCAG dye counter
N#Cc1c(N2C(=O)Nc3ccccc3N2O)sc2c1CCCCCC2	1	45*	7	-5	34	11*
COc1cc(C(C(=O)NC2CCCCC2)N(C(=O)c2cnccn2)c2ccccc2)cc(OC)c1OC (stereo unspecified)	-1	-7	-1	-8	x	x
CC1CCCCC1NC(=O)C(=O)NCC1CCCO1 (stereo unspecified)	0	56*	-3	-10	1	-2
CC(C)CCN1C(=O)c2ccc(C(=O)Nc3ccccc3C(=O)O)cc2C1=O	-1	55*	-7	-3	80*	51*
Clc1ccc(CN(Cc2ccc(Cl)cc2)c2nn[nH]n2)cc1	1	39*	7	-4	27	5.4*
Cc1ccc(S(=O)(=O)N2[C@@H](c3ccccc3)C(C(=O)O)=CC[C@H]2c2cccc(Cl)c2)cc1	0	12	3	-4	x	x
CC1=C(C(=O)N2CCOCC2)CC(CC(=O)NCCCCc2ccccc2)C(=O)N1CCCN1CCCC1=O (stereo unspecified)	0	2	7	-4	x	x
Cc1c(N=C2N=C(NC(=O)NC(C)(C)C)c3ccccc32)c(=O)n(-c2ccccc2)n1C	0	-6	7	-4	x	x
COc1ccccc1-n1cnc2cc(C(=O)N3CCOCC3)ccc21	1	0	-3	-10	x	x
COc1ccc(C(=O)NCCSCc2ccccc2Cl)cc1OC	-1	80*	-10	-1	3	0
O=C(Nc1ccc(S(=O)(=O)Nc2cnc3ccccc3n2)cc1)c1cccc(OC(F)F)c1	2	55*	-4	-3	35*	6.7*
O=C(CN(Cc1ccccc1)S(=O)(=O)c1ccc(Br)cc1)N/N=C/c1ccccc1C(=O)O	0	51*	1	-4	57*	15*
C/C(=N\Nc1ccc(S(=O)(=O)N2CCCCC2)cn1)c1ccc(O)cc1	2	6	-11	-6	x	x
CCOC(=O)c1nn(-c2ccc(C)cc2)cc1O	1	-1	-6	-5	x	x
CCOC(=O)C1=CCN(S(=O)(=O)c2ccccc2C)C1c1cccc(F)c1 (stereo unspecified)	-1	1	-9	-3	x	x
COCCCNC(=O)[C@H](Cc1ccccc1)NC(=O)CC[C@H]1O[C@@H](n2ccc(=O)[nH]c2=O)[C@H](O)[C@@H]1O	0	1	-3	1	x	x
COc1ccc(Cl)cc1NC(=S)NNC(=O)c1cccs1	0	36*	4	-6	34	9.6*
NC(=O)NC(=O)COC(=O)c1ccc(OC(F)F)cc1	2	0	-1	-2	x	x
C[C@H](CCC(=O)O)[C@H]1CC[C@H]2[C@@H]3CC[C@@H]4C[C@H](O)CC[C@]4(C)[C@H]3C[C@H](O)[C@]12C	0	37*!	2	1	40*	6.7*
COc1ccc(-c2nnc(Nc3ccc(S(=O)(=O)Nc4nccs4)cc3)c3ccccc23)cc1	2	35*	12	0	50*	19*
CCC(NC(=O)COC(=O)C1CC2CCCC(C1)C2=O)c1ccc(Br)cc1 (stereo unspecified)	1	-9	0	-2	x	x
CCOC(=O)c1ccc(NC(=O)c2c(NC(=O)CCC(=O)O)sc3c2CCCCC3)cc1	0	43*	6	-3	34	10*
NC(=O)c1sc2nc3c(c(-c4ccco4)c2c1N)CCC3	1	43*	8	0	4	4
